Data as given in PubChem BioAssay (Tox21).
Inconclusive results are not listed. Activity calls are given as the source filed them. The call rests on the fitted dose curve.

assay: qHTS assay to identify small molecule agonists of the hypoxia (HIF-1) signaling pathway - cell viability counter screen (AID 1224844); conditions: HRE-bla ME-180 viability, CellTiter-Glo luminescence, 17 h; series mostly up to 76.8 µM; activity change, negative = cytotoxicity: at the top concentration; further: nearly all actives have a fitted effect of over 50% in size
Procedure, shortened: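 HRE-bla ME-180 cells, 2,000/well in 0.5% dialyzed FBS medium, treated 17 h at 37C with compounds. Viability read in the same wells as the bla reporter, by CellTiter-Glo luminescence after 30 min at room temperature.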
On the % scale 0 is the no-effect control and ±100 the full control effect; potency means the concentration at half of the fitted maximal effect.

| SMILES | activity change, negative = cytotoxicity | Potency |
| --- | --- | --- |
| CCc1ccc(C2CCNCC2)cc1 | -0.164% [at 35.3 µM] (inactive) |  |
| CC(C)C(C)(N)C#N (stereo not drawn) | -3.59% (inactive) |  |
| CN(C)C(=O)Oc1cc(OC(=O)N(C)C)cc(C(O)CNC(C)(C)C)c1 (stereo not drawn) | -0.319% [at 35.3 µM] (inactive) |  |
| CCOC(=O)NC(C)(C)Cc1ccc(Cl)cc1 | 1.58% [at 35.3 µM] (inactive) |  |
| CN(C)CCc1c[nH]c2cccc(OP(=O)(O)O)c12 | 9.55% (inactive) |  |
| Cn1c(N)nc2c3cccnc3ccc21 | 1.77% (inactive) |  |
| O=C1C2CC=CCC2C(=O)N1SC(Cl)(Cl)Cl (stereo not drawn) |  | 6.07 µM (active) |
| CCNc1nc(NCC)nc(SC)n1 | 8.44% (inactive) |  |
| N[C@@H](Cc1ccc(Oc2cc(I)c(O)c(I)c2)c(I)c1)C(=O)O | -6.85% [at 35.3 µM] (inactive) |  |
| CCNc1nc(Cl)nc(NC(C)(C)C)n1 | 15.5% (inactive) |  |
| CCOC(=O)C(Cl)Cc1cc(-n2nc(C)n(C(F)F)c2=O)c(F)cc1Cl (stereo not drawn) | 7.04% (inactive) |  |
| COc1ccc(CN2CCNCC2)c(OC)c1OC | 2.42% [at 35.3 µM] (inactive) |  |
| CCOP(=S)(OCC)SCCl | -14.2% (inactive) |  |
| CC(=O)OCC1=C(C(=O)O)N2C(=O)[C@@H](N)[C@H]2SC1 | -17.2% [at 15.8 µM] (inactive) |  |
| C=CCc1cc(OC)c2c(c1)OCO2 | 0.396% (inactive) |  |
| CC#Cc1cc(C)nc(Nc2ccccc2)n1 | 18% (inactive) |  |
| N#CC(Br)(Br)C(N)=O | -1.62% (inactive) |  |
| CC[C@H](O)C(C[C@H](C)N(C)C)(c1ccccc1)c1ccccc1 | -17.3% (inactive) |  |
| NCC1(CC(=O)O)CCCCC1 | -0.773% [at 35.3 µM] (inactive) |  |
| [O-][Br+2]([O-])O | 6.38% [at 35.3 µM] (inactive) |  |
| NNC(N)=O | 1.89% (inactive) |  |
| CC(Cc1ccccc1)NCCCCl (stereo not drawn) | -5.08% [at 35.3 µM] (inactive) |  |
| CC(C)(C)c1cc(O)ccc1O | 3.5% (inactive) |  |
